Data published in PubChem BioAssay AID1159580 (chemical genetic matrix, 2015).
The whole screen tested about 5,500 compounds, of which about 2,000 (36%) were called active. Not shown: some 18% with an inconclusive outcome. Rule as the data show it: active = normalized growth mostly below about 0.91 (no sharp cut-off); inconclusive = no clear call, values can overlap the other calls; inactive = mostly above about 0.92. This is one part of the list.

Experiment: chemical genetic growth profiling, strain panel (AID 1159580);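 also: tested at 20 µM; growth read once vehicle control cultures reached saturation at 30 °C; 1 = growth at the plate median or of vehicle wells; lower values mean less growth of the strain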
Settings: growth OD

Measured: normalized growth

C/C=C(\C)C(=O)O[C@H]1C[C@@H](OC(C)=O)[C@@]2(C(=O)OC)CO[C@@H]3C2[C@]12CO[C@](O)(C(=O)OC)[C@H]2[C@](C)(C12O[C@@]1(C)[C@H]1C[C@@H]2OC2OC=C[C@@]21O)[C@@H]3O (some centres not stated)
inactive: S. cerevisiae deletion strains, locus YJR075W, strain HOC1, hits give low values 0.998 | S. cerevisiae deletion strains, locus YKL009W, strain mrt4, hits give low values 0.996 | S. cerevisiae deletion strains, locus YKL068W, hits give low values 0.987 | S. cerevisiae deletion strains, locus YKL085W, strain MDH1 (second series), hits give low values 0.998 | S. cerevisiae deletion strains, locus YKL085W, strain MDH1, hits give low values 0.998 | S. cerevisiae deletion strains, locus YKL160W, strain elf1, hits give low values 0.954 | S. cerevisiae deletion strains, locus YKL190W, strain CNB1, hits give low values 0.997 | S. cerevisiae deletion strains, locus YKR001C, strain vps1, hits give low values 0.988 | S. cerevisiae deletion strains, locus YKR026C, strain gcn3, hits give low values 0.992 | S. cerevisiae deletion strains, locus YKR091W, strain srl3, hits give low values 0.964 | S. cerevisiae deletion strains, locus YLL001W, strain dnm1, hits give low values 0.965 | S. cerevisiae deletion strains, locus YLL026W, hits give low values 0.978 | S. cerevisiae deletion strains, locus YLL041C, strain sdh2, hits give low values 0.975 | S. cerevisiae deletion strains, locus YLR027C, strain aat2, hits give low values 0.991 | S. cerevisiae deletion strains, locus YLR039C, strain RIC1, hits give low values 1.04 | S. cerevisiae deletion strains, locus YLR058C, strain SHM2, hits give low values 0.982 | S. cerevisiae deletion strains, locus YLR102C, strain apc9, hits give low values 0.979 | S. cerevisiae deletion strains, locus YLR113W, strain HOG1, hits give low values 1.02 | S. cerevisiae deletion strains, locus YLR221C, strain rsa3, hits give low values 0.999 | S. cerevisiae deletion strains, locus YLR258W, strain gsy2, hits give low values 0.969 | S. cerevisiae deletion strains, locus YLR262C, strain YPT6 (second series), hits give low values 0.968 | S. cerevisiae deletion strains, locus YLR262C, strain YPT6, hits give low values 1.03 | S. cerevisiae deletion strains, locus YLR268W, strain sec22, hits give low values 0.913 | S. cerevisiae deletion strains, locus YLR320W, strain mms22, hits give low values 0.992 | S. cerevisiae deletion strains, locus YLR330W, strain CHS5, hits give low values 0.996 | S. cerevisiae deletion strains, locus YLR342W, strain FKS1 (second series), hits give low values 1.05 | S. cerevisiae deletion strains, locus YLR342W, strain FKS1, hits give low values 0.983 | S. cerevisiae deletion strains, locus YLR357W, strain rsc2, hits give low values 0.978 | S. cerevisiae deletion strains, locus YLR370C, strain arc18, hits give low values 0.987 | S. cerevisiae deletion strains, locus YLR371W, strain rom2, hits give low values 0.971 | S. cerevisiae deletion strains, locus YLR384C, strain iki3, hits give low values 0.976 | S. cerevisiae deletion strains, locus YLR418C, strain cdc73, hits give low values 1 | S. cerevisiae deletion strains, locus YML016C, strain PPZ1, hits give low values 0.985 | S. cerevisiae deletion strains, locus YML032C, strain rad52, hits give low values 0.957 | S. cerevisiae deletion strains, locus YML120C, strain ndi1, hits give low values 0.979 | S. cerevisiae deletion strains, locus YML124C, strain tub3, hits give low values 0.99 | S. cerevisiae deletion strains, locus YMR058W, strain fet3, hits give low values 0.973 | S. cerevisiae deletion strains, locus YMR078C, strain ctf18, hits give low values 0.963 | S. cerevisiae deletion strains, locus YMR125W, strain sto1, hits give low values 0.958 | S. cerevisiae deletion strains, locus YMR129W, hits give low values 0.991 | S. cerevisiae deletion strains, locus YMR205C, strain PFK2, hits give low values 0.984 | S. cerevisiae deletion strains, locus YMR223W, strain ubp8, hits give low values 0.998 | S. cerevisiae deletion strains, locus YMR231W, strain pep5, hits give low values 0.968 | S. cerevisiae deletion strains, locus YMR263W, strain SAP30, hits give low values 0.987 | S. cerevisiae deletion strains, locus YMR307W, strain GAS1, hits give low values 0.987 | S. cerevisiae deletion strains, locus YNL067W, strain RPL9B, hits give low values 0.979 | S. cerevisiae deletion strains, locus YNL071W, strain lat1, hits give low values 0.983 | S. cerevisiae deletion strains, locus YNL128W, strain TEP1, hits give low values 0.993 | S. cerevisiae deletion strains, locus YNL153C, strain GIM3, hits give low values 0.988 | S. cerevisiae deletion strains, locus YNL183C, strain NPR1, hits give low values 0.972 | S. cerevisiae deletion strains, locus YNL209W, strain ssb2, hits give low values 0.989 | S. cerevisiae deletion strains, locus YNL233W, strain BNI4, hits give low values 0.98 | S. cerevisiae deletion strains, locus YNL248C, strain rpa49, hits give low values 0.967 | S. cerevisiae deletion strains, locus YNL250W, strain rad50, hits give low values 0.981 | S. cerevisiae deletion strains, locus YNL271C, strain bni1, hits give low values 0.97 | S. cerevisiae deletion strains, locus YNL298W, strain CLA4, hits give low values 0.968 | S. cerevisiae deletion strains, locus YNL307C, strain MCK1, hits give low values 0.983 | S. cerevisiae deletion strains, locus YNL322C, strain KRE1 (second series), hits give low values 0.977 | S. cerevisiae deletion strains, locus YNL322C, strain KRE1, hits give low values 0.995 | S. cerevisiae deletion strains, locus YNR049C, strain mso1, hits give low values 0.976 | S. cerevisiae deletion strains, locus YNR052C, strain pop2, hits give low values 0.973 | S. cerevisiae deletion strains, locus YOL006C, strain TOP1, hits give low values 0.926 | S. cerevisiae deletion strains, locus YOL012C, strain htz1 0.809 | S. cerevisiae deletion strains, locus YOL147C, strain pex11, hits give low values 0.981 | S. cerevisiae deletion strains, locus YOR001W, strain rrp6, hits give low values 0.995 | S. cerevisiae deletion strains, locus YOR061W, strain CKA2, hits give low values 0.989 | S. cerevisiae deletion strains, locus YOR069W, strain VPS5, hits give low values 0.982 | S. cerevisiae deletion strains, locus YOR070C, strain gyp1, hits give low values 1 | S. cerevisiae deletion strains, locus YOR080W, strain dia2, hits give low values 0.991 | S. cerevisiae deletion strains, locus YOR083W, strain WHI5, hits give low values 0.968 | S. cerevisiae deletion strains, locus YOR106W, strain vam3, hits give low values 0.938 | S. cerevisiae deletion strains, locus YOR136W, strain idh2, hits give low values 0.974 | S. cerevisiae deletion strains, locus YOR144C, strain elg1, hits give low values 0.973 | S. cerevisiae deletion strains, locus YOR184W, strain ser1, hits give low values 0.967 | S. cerevisiae deletion strains, locus YOR231W, strain MKK1, hits give low values 0.989 | S. cerevisiae deletion strains, locus YOR265W, strain rbl2, hits give low values 0.984 | S. cerevisiae deletion strains, locus YOR270C, strain vph1, hits give low values 0.93 | S. cerevisiae deletion strains, locus YOR290C, strain snf2, hits give low values 0.946 | S. cerevisiae deletion strains, locus YOR316C, strain cot1, hits give low values 0.977 | S. cerevisiae deletion strains, locus YPL051W, strain arl3, hits give low values 0.98 | S. cerevisiae deletion strains, locus YPL055C, strain LGE1, hits give low values 1.01 | S. cerevisiae deletion strains, locus YPL078C, strain atp4, hits give low values 0.942 | S. cerevisiae deletion strains, locus YPL106C, strain sse1, hits give low values 1 | S. cerevisiae deletion strains, locus YPL240C, strain hsp82, hits give low values 0.985 | S. cerevisiae deletion strains, locus YPL241C, strain CIN2, hits give low values 1 | S. cerevisiae deletion strains, locus YPL256C, strain CLN2, hits give low values 0.971 | S. cerevisiae deletion strains, locus YPR119W, strain clb2, hits give low values 0.991 | S. cerevisiae deletion strains, locus YPR141C, strain kar3, hits give low values 0.977 | S. cerevisiae deletion strains, locus YPR163C, strain tif3, hits give low values 0.97 | S. cerevisiae deletion strains, locus YPR167C, strain met16, hits give low values 0.978 | S. cerevisiae deletion strains, strain wtn01, hits give low values 0.948 | S. cerevisiae strains, strain wild type, hits give low values 0.994
